Data on 32 compounds can be found in ChEMBL document CHEMBL3988442, “University of Dundee, Small-Polar-MMV Screening Library” (2021).

The experiment deals with T1, Methionyl-tRNA synthetase, putative (Leishmania donovani (strain BPK282A1)) (UniProt E9BF75).
T1 sequence (whole entry): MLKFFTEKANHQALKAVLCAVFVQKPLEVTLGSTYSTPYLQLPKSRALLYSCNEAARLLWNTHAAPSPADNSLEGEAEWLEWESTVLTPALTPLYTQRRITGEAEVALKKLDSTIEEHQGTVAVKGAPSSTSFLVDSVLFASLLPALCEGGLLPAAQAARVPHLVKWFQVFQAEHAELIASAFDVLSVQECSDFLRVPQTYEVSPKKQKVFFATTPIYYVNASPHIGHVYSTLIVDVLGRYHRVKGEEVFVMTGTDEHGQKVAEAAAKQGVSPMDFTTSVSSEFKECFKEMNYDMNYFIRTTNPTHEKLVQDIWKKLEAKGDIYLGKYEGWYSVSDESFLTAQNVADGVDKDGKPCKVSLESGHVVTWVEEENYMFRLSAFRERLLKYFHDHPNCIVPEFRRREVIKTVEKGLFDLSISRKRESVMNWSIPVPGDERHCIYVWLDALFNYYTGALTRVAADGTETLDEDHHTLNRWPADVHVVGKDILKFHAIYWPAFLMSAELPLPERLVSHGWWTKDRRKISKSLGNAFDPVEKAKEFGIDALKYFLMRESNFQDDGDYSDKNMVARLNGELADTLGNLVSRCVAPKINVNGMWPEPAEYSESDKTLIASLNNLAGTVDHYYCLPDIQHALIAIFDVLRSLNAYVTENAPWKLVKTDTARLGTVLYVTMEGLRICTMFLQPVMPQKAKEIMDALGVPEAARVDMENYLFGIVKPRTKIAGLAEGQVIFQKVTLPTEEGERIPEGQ
Put plainly: Leishmania donovani Methionine tRNA synthetase (LdMetRS):v7. Dose response assay. The format is functional. The arrangement: conc 80 nM, time 150 minutes.

Molecules are shown by their SMILES.

In the case of `CC1CCc2c(sc3nc(CN4CCOCC4)nc(NCC4CC4)c23)C1` (stereo not drawn), the PXC50 is < 4 (MAX_EFFECT 17.08542714) and < 4 (MAX_EFFECT 17.93611794). On to `Cn1cc(CN2CCC(F)(F)C3(CCN(c4ccccn4)C3)C2)cn1` (stereo not drawn), for which the PXC50 reads like this: (MAX_EFFECT 6.802721088) < 4; (MAX_EFFECT 8.971962617) < 4. Consider `Cc1ccc(N2CCCC(N(C)c3ncnc4c3CCC4)C2)nn1` (stereo not drawn), for which the PXC50 by setting is: (MAX_EFFECT 10.79812207) < 4; (MAX_EFFECT 20.18518519) < 4.

`Nc1nc(CSc2ccccn2)nc2sc3c(c12)CCCC3`: the PXC50 (MAX_EFFECT 37.33333333) is < 4 and the PXC50 (MAX_EFFECT 37.56613757) was < 4. For the compound `Cc1sc2nc(-c3cccs3)nc(N3CCNC(=O)C3)c2c1C`, the PXC50 was < 4 (MAX_EFFECT 4.8) and < 4 (MAX_EFFECT 8.994708995). As to `Nc1noc2ccc(-c3cnc4ccc(NCCn5cccn5)nn34)cc12`, the PXC50 by setting is: (MAX_EFFECT 13.59649123) < 4; (MAX_EFFECT 13.74045802) < 4. Consider `O=C(NCC1CCCCC1)c1cc(=O)c2cc(O)ccc2o1`, for which the PXC50 is, setting by setting: (MAX_EFFECT 0.575815739) < 4; (MAX_EFFECT 4.306220096) < 4. As for `O=C(O)C1CCCN1c1nc(-c2ccc(Cl)c(Cl)c2)cc(C(F)(F)F)n1` (stereo not drawn), the PXC50 (MAX_EFFECT 9.660574413) is < 4 and the PXC50 (MAX_EFFECT 10.44386423) was < 4. Take `Cc1nc(N2CCN(CCO)CC2)c2c(-c3ccccc3)csc2n1`: the PXC50 (MAX_EFFECT 6.12244898) was < 4 and the PXC50 (MAX_EFFECT 9.848484848) is < 4.

For the compound `COc1cc(Nc2ncccc2S(N)(=O)=O)cc(C(F)(F)F)c1`, under “MAX_EFFECT 0.199600798”, the PXC50 was < 4. As for `CC(C)C[C@H](N)COc1ccccc1C(=O)c1ccccc1`, the PXC50 (MAX_EFFECT 1.863354037) was < 4 and the PXC50 (MAX_EFFECT -0.213219616) is < 4. Take `CS(=O)(=O)N1CCN(c2ccc3ccc(C(=O)NC4CCOCC4)cn23)CC1`: the PXC50 runs as follows: (BOTTOM 2.519402955, HILLSLOPE 2.221498876, MAX_EFFECT 53.88127854, TOP 54.22998304) 4.8; (BOTTOM -4.408166057, HILLSLOPE 3.645653811, MAX_EFFECT 56.79245283, TOP 54.33837105) 4.78.

Turning to `Cc1nc(NCCCN2CCC(O)CC2)c2c(-c3cccs3)csc2n1`, the PXC50 (MAX_EFFECT 4.325699746) is < 4 and the PXC50 (MAX_EFFECT 7.808564232) is < 4. With `CC(C)C[C@H](N)C(=O)Nc1cccnc1Oc1ccc(Cl)cc1`, the PXC50 (MAX_EFFECT 2.186878728) is < 4 and the PXC50 (MAX_EFFECT 7.568807339) is < 4. For `Cc1sc2nc(C(F)(F)F)nc(N3CCN(S(C)(=O)=O)CC3)c2c1C`, the PXC50 is < 4 (MAX_EFFECT 4.699738903) and < 4 (MAX_EFFECT -2.872062663). `Cc1sc2nc(CCN)nc(N(CCN(C)C)CC3CCCO3)c2c1C` (stereo not drawn): the PXC50 is, setting by setting: (MAX_EFFECT 8.838383838) < 4; (MAX_EFFECT 10.20408163) < 4. As to `FC1(F)CCN(c2ccccc2)CC12CCN(c1ncccn1)C2` (stereo not drawn), the PXC50 is < 4 (MAX_EFFECT 8.920187793) and < 4 (MAX_EFFECT 12.40740741). As to `CCN1CCN(c2nc(-c3cccc(OC)c3)cc(C(F)(F)F)n2)CC1`, the PXC50 is < 4 (MAX_EFFECT 17.85714286) and < 4 (MAX_EFFECT 18.43434343). Regarding `Cc1cc2c(N3CCOCC3)nc(-c3cccnc3)nc2s1`, the PXC50 by setting is: (MAX_EFFECT 2.18579235) < 4; (MAX_EFFECT 5.347593583) < 4. `COc1cc(C(=O)NC2CCCC2)cn2c(N3CCN(S(C)(=O)=O)CC3)ccc12`: the PXC50 came to 4.17 (BOTTOM 3.193013855, HILLSLOPE 0.707285439, MAX_EFFECT 58.33333333, TOP 100.0) and 4.43 (BOTTOM -2.394752883, HILLSLOPE 0.813527414, MAX_EFFECT 65.35087719, TOP 100.0). Consider `OB1OCc2cc(Cl)ncc21`, for which the PXC50 is < 4 (MAX_EFFECT 7.762557078) and < 4 (MAX_EFFECT 14.1509434).

Regarding `Cc1cccc(Nc2ncccc2S(N)(=O)=O)c1`, for the setting “MAX_EFFECT 4.448742747”, the PXC50 is < 4. Regarding `NS(=O)(=O)c1cccnc1Nc1cc(C(=O)O)cc(C(F)(F)F)c1`, the PXC50 (MAX_EFFECT 6.165703276) was < 4.

For `Cc1nn(C)cc1-c1cc(C(F)(F)F)nc(NC2CCCCC2)n1`, the PXC50 (MAX_EFFECT 7.049608355) is < 4 and the PXC50 (MAX_EFFECT 12.01044386) was < 4.

Take `c1ccc(-c2nc(-n3cnnc3)c3ccccc3n2)cc1`: the PXC50 (MAX_EFFECT 0.740740741) is < 4.

As to `FC(F)(F)c1nc(N2CCCC2)nc2c1CCCCC2`, the PXC50 reads like this: (MAX_EFFECT 2.290076336) < 4; (MAX_EFFECT 5.793450882) < 4. With `Clc1cc(Cl)c2c(c1)NCCC2`, the PXC50 reads like this: (MAX_EFFECT 10.1511879) < 3; (MAX_EFFECT 15.01901141) < 3.

Regarding `Cc1nc(N2CC(N3CCCCC3C)C2)c2ccsc2n1` (stereo not drawn), the PXC50 (MAX_EFFECT 5.319148936) was < 4 and the PXC50 (MAX_EFFECT 5.699481865) was < 4. Turning to `COc1ccncc1NC(=O)N1CCOc2ccccc21`, the PXC50 (MAX_EFFECT 6.037735849) was < 4. On to `CCNc1nc(CN2CCCCC2)nc2scc(-c3ccccc3)c12`, for which the PXC50 is, setting by setting: (MAX_EFFECT 17.42424242) < 4; (MAX_EFFECT 18.36734694) < 4.

`CCN(CC)c1ccc2ccc(C(=O)N(C)C)cn12`: the PXC50 was < 4 (MAX_EFFECT 27.22222222) and < 4 (MAX_EFFECT 35.21126761). As for `CN(CCO)c1ccnc(Nc2cccc(C(F)(F)F)c2)n1`, the PXC50 (BOTTOM -8.924411722, HILLSLOPE 0.906080231, MAX_EFFECT 87.09055877, TOP 92.74987259) was 5.38.
